The text below walks through data of the supplement of paper PMC9446081.

± gives the standard deviation of the averaged measurements.

The test addresses T1, MurD (UniProt P14900).
T1 sequence (whole entry): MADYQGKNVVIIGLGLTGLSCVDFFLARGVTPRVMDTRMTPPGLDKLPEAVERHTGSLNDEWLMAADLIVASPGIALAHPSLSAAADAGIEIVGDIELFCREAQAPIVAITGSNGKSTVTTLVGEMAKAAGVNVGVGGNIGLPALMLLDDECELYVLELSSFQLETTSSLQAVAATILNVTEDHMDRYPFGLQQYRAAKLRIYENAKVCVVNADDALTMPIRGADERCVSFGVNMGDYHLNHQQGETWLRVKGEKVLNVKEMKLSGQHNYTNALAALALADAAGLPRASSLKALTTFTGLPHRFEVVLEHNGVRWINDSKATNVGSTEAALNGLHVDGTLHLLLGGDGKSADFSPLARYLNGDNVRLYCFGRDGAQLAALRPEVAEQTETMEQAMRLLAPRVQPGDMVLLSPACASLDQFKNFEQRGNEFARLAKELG
The experiment in a line: relative enzymatic activity vs untreated control (fraction); higher = less inhibition. The settings on record: 100 µM; incubation time: 2 h at 37 C. The protocol: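 In vitro enzymatic inhibition assays (ProFoldin kits) for 12 purified essential E. coli enzymes or complexes, each treated with 218 active antibacterial compounds at 100 µM for 2 h at 37°C. Read-outs were fluorescence or absorbance (phosphate detection, dye binding), converted to activity via standard curves and expressed relative to untreated DMSO controls.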
With `Cn1ncnc2c(=O)n(C)c(=O)nc1-2`, the relative enzymatic activity was 0.598 ± 0.36.
The result for `O=[N+]([O-])C(Br)(CO)CO` reads 0.486 ± 0.48.
The figure for `CN1C(=O)[C@]23CC4=CC=C[C@H](O)[C@H]4N2C(=O)[C@@]1(CO)SS3` is 0.574 ± 0.39; for `[O-][n+]1ccccc1[S][Zn][S]c1cccc[n+]1[O-]` it is 0.587 ± 0.4.
The compound `O=[N+]([O-])c1ccc(N(CCO)CCO)c2c1no[n+]2[O-]` came in with a relative enzymatic activity of 0.623 ± 0.41.
In the case of `O=S(=O)(O)O.Oc1cccc2cccnc12`, the relative enzymatic activity is 0.564 ± 0.35.
As for `CCCCCCCCCCCCCCCC[n+]1ccccc1.[Cl-]`, the relative enzymatic activity is 0.0847 ± 0.0065.
Consider `COP(=S)(OC)Oc1cc(Cl)c(Cl)cc1Cl`, for which the relative enzymatic activity was found to be 0.655 ± 0.44.
Regarding `Cc1c(N)nc([C@H](CC(N)=O)NC[C@@H](N)C(N)=O)nc1C(=O)N[C@H](C(=O)N[C@@H](C)[C@H](O)[C@@H](C)C(=O)N[C@@H](C(=O)NCCc1nc(-c2nc(C(=O)NCCC[S+](C)C)cs2)cs1)[C@@H](C)O)[C@@H](O[C@H]1O[C@H](CO)[C@H](O)[C@@H](O)[C@H]1O[C@H]1O[C@H](CO)[C@@H](O)[C@H](OC(N)=O)[C@@H]1O)c1cnc[nH]1`, the relative enzymatic activity came out at 0.624 ± 0.45.
The result for `CCCCCCCCCCCCCCCC[N+](C)(C)C.[Br-]` reads 0.256 ± 0.17.
The result for `CNC1C(O)C(OC2C(N)CC(N)C(OC3OC(C(C)O)C(O)C(O)C3N)C2O)OCC1(C)O` (centres undefined) reads 0.592 ± 0.38; that for `CC(=O)Oc1ccc(Cl)c2cccnc12`, 0.611 ± 0.41; that for `C[CH2][Hg][S]c1ccccc1C(=O)[O-].[Na+]`, 0.657 ± 0.43.
On to `CCCCCCCCCCCCCCCC[n+]1ccccc1`, for which the relative enzymatic activity stood at 0.191 ± 0.13.
Compound `O=C1C=C2C(=CCOC2O)O1` (centres undefined) displayed a relative enzymatic activity of 0.611 ± 0.42.
`CN(C)[C@@H]1C(=O)[C@@H](C(N)=O)C(=O)[C@@]2(O)C(=O)[C@H]3C(=O)c4c(O)ccc(Cl)c4[C@@](C)(O)[C@H]3C[C@@H]12`: the relative enzymatic activity was found to be 0.607 ± 0.41.
`CN(C)[C@@H]1C(=O)C(C(N)=O)=C(O)[C@@]2(O)C(O)=C3C(=O)c4c(O)cccc4[C@](C)(O)[C@H]3C[C@@H]12` came in with a relative enzymatic activity of 0.606 ± 0.43.
Compound `Cc1nc2c(=O)n(C)c(=O)nc-2n(C)n1` returned a relative enzymatic activity of 0.174 ± 0.24.
Regarding `CN[C@H]1C[C@@H](N)[C@H](O)[C@@H](O[C@@H]2O[C@H](CO)[C@H](O)[C@@H]3O[C@@]4(O[C@H]23)O[C@H]([C@@H](N)CO)[C@H](O)[C@H](O)[C@H]4O)[C@@H]1O`, the relative enzymatic activity worked out at 0.592 ± 0.39.
`Oc1cc(Cl)ccc1Oc1ccc(Cl)cc1Cl` had a relative enzymatic activity of 0.759 ± 0.41.
With `CCn1cc(C(=O)[O-])c(=O)c2cc3c(cc21)OCO3.[K+]`, the relative enzymatic activity came to 0.598 ± 0.42.
The compound `CC(=O)[O][Hg][c]1ccccc1` yielded a relative enzymatic activity of 0.226 ± 0.14.
`CN(C)[C@@H]1C(=O)[C@H](C(N)=O)C(=O)[C@@]2(O)C(=O)[C@@H]3C(=O)c4c(O)cccc4[C@@](C)(O)[C@H]3C[C@@H]12` gave a relative enzymatic activity of 0.603 ± 0.41.
The figure for `Cc1c(N)nc([C@H](CC(N)=O)NC[C@@H](N)C(N)=O)nc1C(=O)N[C@H](C(=O)N[C@@H](C)[C@H](O)[C@@H](C)C(=O)N[C@@H](C(=O)NCCc1nc(-c2nc(C(=O)NCCC[S+](C)C)cs2)cs1)[C@@H](C)O)[C@@H](O[C@H]1O[C@H](CO)[C@H](O)[C@@H](O)[C@H]1O[C@H]1O[C@H](CO)[C@@H](O)[C@H](OC(N)=O)[C@@H]1O)c1c[nH]cn1` is 0.969 ± 0.9.
